Experimental findings from PubChem BioAssay (EPA / NIEHS) are described below.

Results filed as inconclusive are left out. Calls of active or inactive are those of the source. Rule for the calls, unless noted: active = hit-call score of the fitted dose curve at least 0.9, where 1 is the maximum; inconclusive = response in the unintended direction; inactive = score below 0.9.

Assay [1] deals with Bile acid receptor (Homo sapiens) (UniProt Q96RI1). The experiment in a line: ATG_FXR_TRANS: Attagene TRANS-FACTORIAL HepG2 Assay for Farnesoid X Receptor (FXR) (AID 2282979).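 Note: hits raise reporter mRNA above DMSO so AC50 marks FXR activation.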 Conditions: HepG2 Attagene TRANS FXR-GAL4 reporter transcription. Put shortly:
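Chimeric FXR-GAL4 activity in transiently transfected human HepG2 liver cells is scored as induction of reporter mRNA after 24 h of dosing. Detection uses RT-PCR with fluorescent labelling and capillary electrophoresis, with DMSO serving as baseline.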

The nature of assay [2]: ATG_M_06_TRANS: Attagene TRANS-FACTORIAL HepG2 Assay for M06 Transcription Factor (Internal Marker) (AID 2282983).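 Note: reporter transcript level by RT-PCR then capillary electrophoresis fluorescence.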 As to conditions: HepG2 Attagene TRANS M06 internal marker reporter. In a few lines: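 Human liver HepG2 cells bearing transiently transfected chimeric NR-GAL4 reporter units were treated with chemicals for 24 h. Total RNA was reverse-transcribed, reporter sequences amplified and labelled, then quantified by capillary electrophoresis. Activity was fitted upward relative to DMSO.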

Assay [3] can be described thus: ATG_M_32_TRANS: Attagene TRANS-FACTORIAL HepG2 Assay for M32 Transcription Factor (Internal Marker) (AID 2282984).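 Note: transcript level of a background control reporter unit measured by RT-PCR and capillary electrophoresis.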 Conditions: HepG2 Attagene TRANS M32 internal marker reporter. Put shortly:
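Fluorescence-detected mRNA induction, HepG2 liver cells, 24 h after dosing. Multiple GAL4-UAS reporter units introduced by transient transfection; background-control endpoint analysed for gain of signal against DMSO.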

The target in assay [4] is Transcriptional activator Myb (Homo sapiens) (UniProt P10242). The experiment in a line: ATG_Myb_CIS: Attagene CIS-FACTORIAL HepG2 Assay for human Myeloblastosis (Myb) Proto-Oncogene Transcription Factor (AID 2282986; active = hit-call score of the fitted dose curve at least 0.9, where 1 is the maximum; inactive = score below 0.9). As to conditions: HepG2 Attagene CIS-FACTORIAL Myb reporter transcription; actives raise or lower the signal. In a few lines: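 Steps: transfect HepG2 with cis-regulated reporter units; dose with chemical for 24 h; isolate RNA, reverse-transcribe, PCR-amplify and FAM-label reporter sequences; digest with HpaI; resolve by capillary electrophoresis. Activity fitted in both directions relative to DMSO.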

Assay [5] deals with Oxysterols receptor LXR-alpha (Homo sapiens) (UniProt Q13133). The experiment in a line: ATG_LXRa_TRANS: Attagene TRANS-FACTORIAL HepG2 Assay for human Liver X Receptor alpha (LXRa) (AID 2282980). As to conditions: HepG2 Attagene TRANS reporter, LXRa transactivation. Put shortly: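 Transient HepG2 transfectants, 24 h dosing, RT-PCR/CE mRNA reporter quantitation; gain-of-signal vs DMSO.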

Assay [6] concerns the target Oxysterols receptor LXR-beta (Homo sapiens) (UniProt P55055). In words: ATG_LXRb_TRANS: Attagene TRANS-FACTORIAL HepG2 Assay for human Liver X Receptor beta (LXRb) (AID 2282981). As to conditions: HepG2 Attagene TRANS GAL4-LXRb reporter, mRNA. Put shortly: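 Liver-derived HepG2 cells transfected with Gal4-responsive reporters were dosed for 24 h. Activation was scored as rise in reporter mRNA, by RT-PCR and capillary electrophoresis, above DMSO baseline.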

In assay [7] the target is Nuclear receptor subfamily 4 group A member 2 (Homo sapiens) (UniProt P43354). The experiment in a line: ATG_NURR1_TRANS: Attagene TRANS-FACTORIAL HepG2 Assay for human Nuclear Receptor Related Protein 1 (NURR1) (AID 2282985). Conditions: HepG2 Attagene TRANS reporter, mRNA readout. In a few lines: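 Chimeric NR-Gal4 proteins were expressed in human HepG2 cells bearing GAL4-UAS reporter units, and induced reporter mRNA was quantified 24 h post-dosing by RT-PCR and capillary electrophoresis.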

Assay [8] concerns the target Hepatocyte nuclear factor 4-alpha (Homo sapiens) (UniProt P41235). The experiment in a line: ATG_HNF4a_TRANS: Attagene TRANS-FACTORIAL HepG2 Assay for human Hepatocyte Nuclear Factor 4 alpha (HNF4a) (AID 2282982). As to conditions: HepG2 HNF4a transactivation reporter, mRNA readout. In a few lines: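 Using HepG2 liver cells transfected with GAL4-UAS reporter units, chemical-induced mRNA increases were assessed after 24 hours. Fluorescent RT-PCR fragments were separated by capillary electrophoresis and compared with DMSO negative controls.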

Sequence of Bile acid receptor (Homo sapiens) (Q96RI1 whole entry, looked up, the tested form may be a part): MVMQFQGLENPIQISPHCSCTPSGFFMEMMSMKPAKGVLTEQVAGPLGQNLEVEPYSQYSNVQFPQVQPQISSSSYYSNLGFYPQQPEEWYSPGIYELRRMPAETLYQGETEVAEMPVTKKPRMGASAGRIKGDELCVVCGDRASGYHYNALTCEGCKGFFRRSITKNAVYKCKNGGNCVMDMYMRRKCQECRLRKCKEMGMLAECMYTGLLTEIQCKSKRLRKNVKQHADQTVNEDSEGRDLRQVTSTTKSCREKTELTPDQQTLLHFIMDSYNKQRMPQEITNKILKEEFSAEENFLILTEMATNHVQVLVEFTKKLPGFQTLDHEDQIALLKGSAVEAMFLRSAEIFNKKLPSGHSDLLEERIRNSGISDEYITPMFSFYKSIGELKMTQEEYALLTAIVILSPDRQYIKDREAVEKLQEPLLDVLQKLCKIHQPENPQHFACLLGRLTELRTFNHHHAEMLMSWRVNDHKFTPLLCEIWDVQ
Sequence of Oxysterols receptor LXR-alpha (Homo sapiens) (Q13133 whole entry, looked up): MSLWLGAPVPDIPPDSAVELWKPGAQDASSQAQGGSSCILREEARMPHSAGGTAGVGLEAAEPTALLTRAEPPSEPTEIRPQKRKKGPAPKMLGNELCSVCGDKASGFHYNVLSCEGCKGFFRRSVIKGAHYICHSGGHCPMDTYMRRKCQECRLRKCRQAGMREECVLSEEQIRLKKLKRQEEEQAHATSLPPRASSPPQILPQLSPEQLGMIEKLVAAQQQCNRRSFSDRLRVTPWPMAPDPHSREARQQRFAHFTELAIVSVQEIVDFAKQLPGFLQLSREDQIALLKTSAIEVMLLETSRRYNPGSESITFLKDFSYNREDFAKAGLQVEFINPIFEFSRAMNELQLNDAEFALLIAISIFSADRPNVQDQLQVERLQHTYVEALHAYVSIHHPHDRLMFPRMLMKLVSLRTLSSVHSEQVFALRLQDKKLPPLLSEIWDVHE
Sequence of Transcriptional activator Myb (Homo sapiens) (P10242 whole entry, looked up): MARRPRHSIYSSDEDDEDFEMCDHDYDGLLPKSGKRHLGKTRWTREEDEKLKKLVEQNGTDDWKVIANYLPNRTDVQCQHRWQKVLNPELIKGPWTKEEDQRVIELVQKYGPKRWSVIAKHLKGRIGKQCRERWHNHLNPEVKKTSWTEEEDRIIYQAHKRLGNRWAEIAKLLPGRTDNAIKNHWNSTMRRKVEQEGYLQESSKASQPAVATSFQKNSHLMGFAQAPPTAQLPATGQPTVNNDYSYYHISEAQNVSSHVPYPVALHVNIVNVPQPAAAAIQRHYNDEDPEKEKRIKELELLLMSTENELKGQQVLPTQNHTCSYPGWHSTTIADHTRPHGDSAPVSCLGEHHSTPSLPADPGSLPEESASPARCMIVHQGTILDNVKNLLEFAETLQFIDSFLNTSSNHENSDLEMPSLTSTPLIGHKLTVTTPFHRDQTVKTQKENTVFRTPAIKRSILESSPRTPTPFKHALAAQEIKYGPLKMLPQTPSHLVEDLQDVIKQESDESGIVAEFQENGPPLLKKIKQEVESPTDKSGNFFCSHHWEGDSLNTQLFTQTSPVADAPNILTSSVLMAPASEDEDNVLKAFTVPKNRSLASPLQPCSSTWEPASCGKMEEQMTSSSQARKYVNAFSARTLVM
Sequence of Hepatocyte nuclear factor 4-alpha (Homo sapiens) (P41235 whole entry, looked up, the tested form may be a part): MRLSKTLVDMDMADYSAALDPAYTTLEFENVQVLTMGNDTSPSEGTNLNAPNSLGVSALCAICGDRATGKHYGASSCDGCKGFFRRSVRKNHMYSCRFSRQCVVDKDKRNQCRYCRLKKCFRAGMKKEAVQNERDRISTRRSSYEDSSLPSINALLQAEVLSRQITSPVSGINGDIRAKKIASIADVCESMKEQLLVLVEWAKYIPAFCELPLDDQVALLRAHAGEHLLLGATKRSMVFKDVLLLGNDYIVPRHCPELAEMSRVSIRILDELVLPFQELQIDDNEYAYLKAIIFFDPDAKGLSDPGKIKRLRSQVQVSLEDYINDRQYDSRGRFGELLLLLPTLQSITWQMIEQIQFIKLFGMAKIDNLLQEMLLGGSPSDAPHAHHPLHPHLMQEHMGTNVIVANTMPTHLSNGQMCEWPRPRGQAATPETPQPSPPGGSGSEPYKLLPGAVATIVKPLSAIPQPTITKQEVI
Sequence of Oxysterols receptor LXR-beta (Homo sapiens) (P55055 whole entry, looked up, the tested form may be a part): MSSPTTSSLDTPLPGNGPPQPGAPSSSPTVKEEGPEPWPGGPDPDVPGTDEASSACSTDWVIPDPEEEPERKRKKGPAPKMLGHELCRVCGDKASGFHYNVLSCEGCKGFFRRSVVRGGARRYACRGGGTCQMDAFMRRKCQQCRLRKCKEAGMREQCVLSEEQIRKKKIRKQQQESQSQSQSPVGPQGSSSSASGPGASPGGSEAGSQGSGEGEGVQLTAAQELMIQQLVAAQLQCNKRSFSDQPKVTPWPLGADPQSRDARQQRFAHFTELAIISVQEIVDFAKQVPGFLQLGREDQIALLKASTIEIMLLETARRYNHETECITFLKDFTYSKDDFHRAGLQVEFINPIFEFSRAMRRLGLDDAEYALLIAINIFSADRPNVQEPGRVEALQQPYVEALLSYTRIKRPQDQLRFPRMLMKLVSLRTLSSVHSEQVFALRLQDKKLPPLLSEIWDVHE
Sequence of Nuclear receptor subfamily 4 group A member 2 (Homo sapiens) (P43354 whole entry, looked up, the tested form may be a part): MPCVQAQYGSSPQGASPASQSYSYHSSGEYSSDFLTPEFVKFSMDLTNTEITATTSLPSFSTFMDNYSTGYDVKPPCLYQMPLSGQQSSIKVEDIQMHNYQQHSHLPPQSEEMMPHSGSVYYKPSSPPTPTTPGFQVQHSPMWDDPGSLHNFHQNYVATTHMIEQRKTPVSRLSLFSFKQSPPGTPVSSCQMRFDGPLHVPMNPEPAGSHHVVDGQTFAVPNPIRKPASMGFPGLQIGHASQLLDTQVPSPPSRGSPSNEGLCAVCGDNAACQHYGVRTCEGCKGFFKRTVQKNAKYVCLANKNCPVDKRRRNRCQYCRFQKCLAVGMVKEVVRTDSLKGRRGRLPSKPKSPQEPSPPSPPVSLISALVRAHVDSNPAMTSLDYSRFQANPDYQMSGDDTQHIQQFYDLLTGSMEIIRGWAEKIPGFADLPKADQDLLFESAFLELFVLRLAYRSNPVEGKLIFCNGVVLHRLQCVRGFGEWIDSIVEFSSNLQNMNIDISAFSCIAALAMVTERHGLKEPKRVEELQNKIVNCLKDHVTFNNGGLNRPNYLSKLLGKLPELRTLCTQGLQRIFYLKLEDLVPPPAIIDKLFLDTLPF

Take `CCc1occc(=O)c1O`: the outcome in assay [1], in assay [2], in assay [3] and in assay [4] was inactive.
Turning to `CC(C)COC(=O)CC(C(=O)OCC(C)C)S(=O)(=O)O` (configuration not stated), the call in assay [5], in assay [6], in assay [7] and in assay [4] was inactive.
On to `CCCC/C=C/C=C\C=O`, for which the outcome in assay [1], in assay [6], in assay [3] and in assay [4] was inactive.
As to `CCCCNS(=O)(=O)c1ccc(C)cc1`, the result in assay [5], in assay [6], in assay [2], in assay [7] and in assay [4] was inactive.
Turning to `NNS(=O)(=O)c1ccc(Oc2ccc(S(=O)(=O)NN)cc2)cc1`, the result in assay [5], in assay [6], in assay [3], in assay [7] and in assay [4] was inactive.
Regarding `CCCCOCC(C)O` (configuration not stated), the outcome in assay [5], in assay [8], in assay [2], in assay [7] and in assay [4] was inactive.
Take `CCC[Si](OC)(OC)OC`: the compound was classed as inactive in assay [5], in assay [6], in assay [8], in assay [3], in assay [7] and in assay [4].
For orientation: AC50 means the concentration giving half of the maximal activity seen. On to `CCCCCCCCCCCCCCCCCCOS(=O)(=O)O`, for which the compound was classed as inactive in assay [5], in assay [6], in assay [8], in assay [3] and in assay [4]. In addition, in assay [7], the AC50 was 179 µM (active).
As for `N#Cc1ccc(C2CCCc3cncn32)cc1` (configuration not stated), the compound was called inactive in assay [5], in assay [2], in assay [3], in assay [7] and in assay [4].
In the case of `Oc1c(Cl)cc(Cl)c(Cl)c1Cl`, the compound was classed as inactive in assay [5], in assay [6], in assay [8], in assay [2] and in assay [4].
As for `CCOC(=O)c1ccc(C)cc1`, the outcome in assay [5], in assay [6], in assay [2], in assay [7] and in assay [4] was inactive.
`CCC(C)N` (configuration not stated): the compound was called inactive in assay [5], in assay [8], in assay [2] and in assay [4].
In the case of `C=C(C)C1CC=C(C)CC1` (configuration not stated), the compound was classed as inactive in assay [5], in assay [6], in assay [2], in assay [3], in assay [7] and in assay [4].
Regarding `C=CC(C)(CCC=C(C)C)OC(=O)C=Cc1ccccc1` (configuration not stated), the outcome in assay [1], in assay [6], in assay [2] and in assay [4] was inactive.
For the compound `CC(CC=O)CC(C)(C)C` (configuration not stated), the compound was classed as inactive in assay [5], in assay [6], in assay [7] and in assay [4].
As to `CC1=CCC(C(C)C)C=C1` (configuration not stated), the result in assay [5], in assay [6], in assay [8], in assay [2], in assay [3] and in assay [7] was inactive. Also, the outcome in assay [4] was inactive.
For the compound `COC(Cc1ccccc1)OC`, the compound was called inactive in assay [5], in assay [6], in assay [8], in assay [2], in assay [3] and in assay [7]. Moreover, in assay [4], the outcome was inactive.
On to `O=C(O[C@@H]1Cc2c(O)cc(O)cc2O[C@@H]1c1cc(O)c(O)c(O)c1)c1cc(O)c(O)c(O)c1`, for which the outcome in assay [5], in assay [6], in assay [2], in assay [3], in assay [7] and in assay [4] was inactive.
In the case of `CCCCCCOc1ccc(N)cc1`, the call in assay [1], in assay [2], in assay [3] and in assay [4] was inactive.
For the compound `COC(=O)C=Cc1ccccc1`, the outcome in assay [5], in assay [6], in assay [2] and in assay [4] was inactive.
Consider `CC(CC(C)C)=NO`, for which the compound was classed as inactive in assay [2] and in assay [4].
With `CC/C=C\CCOC(=O)c1ccccc1O`, the compound was called inactive in assay [8], in assay [3], in assay [7] and in assay [4].
Take `CC1=CC=C(C(C)C)CC1`: the call in assay [5], in assay [2] and in assay [4] was inactive.
For the compound `Nc1ccnc(=O)[nH]1`, the outcome in assay [6], in assay [2], in assay [3], in assay [7] and in assay [4] was inactive.
Take `CC=C(C)C(C)=O`: the compound was called inactive in assay [6], in assay [2] and in assay [4]. For the same compound, the AC50 in assay [7] is 44.7 µM (active).
On to `CCOC(=O)c1ccccc1C`, for which the outcome in assay [6], in assay [2], in assay [7] and in assay [4] was inactive.
